# Measurements reported in PubChem BioAssay AID588742 (Southern Research Specialized Biocontainment Screening …, 2011).
# The campaign covered roughly 1,800 compounds. About 410 (23%) were called active. These entries were drawn from the full list. Results with a measured potency or affinity are listed apart. Values without a mark were called inactive. How the calls were made is not given here.
# Test: Vero cell cytotoxicity, cytotoxicity control for flavivirus capping enzyme inhibitors (AID 588742)
# Details: Vero cells viability, cytotoxicity counter-screen; series mostly up to 40 µM; viability: at the top concentration
row,SMILES,viability
1,O=[N+]([O-])c1ccc(Cl)c2c1C1C=CCC1C(c1ccccn1)N2 (stereo not given),94.9%
2,Cc1c(OCC(=O)NCCCN2CCCC2=O)ccc2c3c(c(=O)oc12)CCCC3,95.5%
3,Cc1cc(=O)c2c(o1)C(=O)c1occc1C2=O,101%
4,C/C(=C/CCC(C)[C@H]1CC[C@@]2(C)C3=C(CC[C@]12C)[C@@]1(C)CCC(=O)C(C)(C)[C@@H]1CC3)C(=O)O (stereo not given in full),82.7%
5,CCOc1cc(C2CC(=O)N3CN(C4CCCCC4)CSC3=C2C#N)ccc1O (stereo not given),95.7%
6,N#CC1=C(N)N(c2ccc(Br)cc2)C2=C(C(=O)CCC2)C1c1cccnc1 (stereo not given),93.9%
7,Cc1[nH]n(-c2ccccc2)c(=O)c1N=Nc1ccccc1C(=O)O,81.8%
8,COc1cc(/C=C2/C(=O)NN(c3cccc(C)c3)C2=O)cc([N+](=O)[O-])c1O,98.2%
9,COc1cc(/C=C2\S/C(=N/S(=O)(=O)c3ccccc3)NC2=O)c([N+](=O)[O-])cc1OC,106%
10,COc1cc(/C=C2/C(=O)NN(c3ccc(F)cc3)C2=O)cc([N+](=O)[O-])c1O,92.3%
11,O=C(O)CN1C(=O)/C(=C2\SC(=S)N(C(Cc3ccccc3)C(=O)O)C2=O)c2ccccc21 (stereo not given),102%
12,O=C(O)c1cnn2c(C(F)(F)F)cc(-c3ccccc3)nc12,92.9%
13,O=C1Nc2ccc(Cl)cc2C12Nc1ccccc1-c1nnc(SCc3ccccc3F)nc1O2 (stereo not given),102%
14,Cc1cc(O)c(C(C)C)cc1N=Cc1ccccc1[N+](=O)[O-],103%
15,Cc1csc(N/N=C/c2ccc(O)c([N+](=O)[O-])c2)n1,90.3%
16,Cc1ccc(S(=O)(=O)Nc2nc(-c3ccc(F)cc3)cs2)cc1,106%
17,Cc1nc(COC(=O)c2cc(O)c3ccccc3c2O)cs1,97.2%
18,CC(=O)c1cc(O)c2ccccc2c1O,94.9%
19,NC(=O)COc1ccc(/C=C2\C(=O)ON=C2c2ccccc2)cc1,107%
20,CC(=O)N1CCn2c3c(c(=O)c4cc(C)ccc42)CCC31 (stereo not given),104%
21,O=C(O)c1ccc(Cl)c(S(=O)(=O)Nc2ccc(S(=O)(=O)Nc3cccc(Cl)c3)cc2)c1,103%
22,Cc1ccc(C2C(C#N)=C(N)OC3=C2C(=O)CC(C)(C)C3)s1 (stereo not given),98.2%
23,Cc1ccc(SCc2[nH]nc3c2C(c2ccc(C)o2)C(C#N)=C(N)O3)cc1 (stereo not given),96.4%
24,CCS(=O)(=O)c1nc(S(=O)(=O)c2ccc(C)cc2)c(N2CCCC2)s1,92.6%
25,C=CCNc1cc(N2CCCC2)ccc1[N+](=O)[O-],88%

row,SMILES,viability
1,O=C(O)CC/C(=C\c1ccc(N2CCCC2)c([N+](=O)[O-])c1)c1nc2ccccc2s1,93.8%
2,COc1ccc(/C=C2/SC(=S)N(CC(=O)O)C2=O)cc1OCc1ccc(Cl)cc1,95.3%
3,O=C(O)CSc1cc(C(=O)c2ccccc2O)cn2c(=O)c3c4c(sc3nc12)CCCC4,99.5%
4,COc1ccc(O)c(C(=O)c2cc(SCC(=O)O)c3nc4sc5c(c4c(=O)n3c2)CCCC5)c1,104%
5,O=C(CNc1ccc2ccccc2c1)N/N=C/c1ccncc1,85.9%
6,CN(C)c1cccc(C(=O)OC(C(=O)Nc2ccc([N+](=O)[O-])cc2Br)c2ccccc2)c1 (stereo not given),96.1%
7,CC1=NN(C(=S)Nc2ccccc2)C(c2ccccc2)C1 (stereo not given),94.9%
8,Cc1cccc(C2C3=C(Nc4[nH]n(-c5ccccc5)c(=O)c42)c2ccccc2C3=O)c1 (stereo not given),89.5%
9,COc1cc(N2CCCC2)c(OC)cc1C=O,95.6%
10,COc1ccc(S(=O)(=O)CC(=O)c2cc3cccc(C)c3oc2=O)cc1,99.1%
11,N#Cc1c(SC(C(=O)O)c2ccccc2)nc2c(c1-c1cccs1)CCCC2 (stereo not given),104%
12,CC1=NN(c2nc(-c3ccccc3)cs2)C(=O)C1,100%
13,COc1cc(/C=C(\C#N)C(=O)Nc2ccccc2C(=O)O)cc(Cl)c1OC,86.9%
14,COc1ccc2nc3cccc(OC)c3nc2c1,86.4%
15,COc1ccc2nc3ccccc3nc2c1N,90.1%
16,COc1cc(N=c2ssnc2Cl)c(OC)cc1Cl,90.8%
17,O=C(O)/C(CC(=O)c1ccc(Cl)cc1)=N/Nc1ccc([N+](=O)[O-])cc1[N+](=O)[O-],101%
18,O=C(c1ccc(NC(=O)C(c2ccccc2)c2ccccc2)cc1)c1ccc(C(=O)O)c(C(=O)O)c1,101%
19,COc1ccccc1/C=C1/C(=O)N(c2ccccc2)N=C1C,96.3%
20,CC1=NN(c2ccccc2)C(=O)/C1=C/c1cccs1,98.1%
21,CC(=O)CSc1nsc(SCC(C)=O)c1C#N,96.2%
22,C=CCOc1ccccc1OCC(O)CNC(C)C (stereo not given),97.4%
23,O=C(CN1C(=O)/C(=C2/SC(=S)N(CCS(=O)(=O)O)C2=O)c2ccccc21)Nc1cccc(C(F)(F)F)c1,102%
24,Cc1oc2cc([N+](=O)[O-])c(O)c([N+](=O)[O-])c2c1C(=O)c1ccc(Br)cc1,95.3%
25,O=[N+]([O-])c1cc(-c2ccccc2)cc([N+](=O)[O-])c1O,96.4%

row,SMILES,viability
1,CC(CNC(=O)CN1C(=O)COc2ccc(S(=O)(=O)N3CCCCC3)cc21)c1ccccc1 (stereo not given),108%
2,COc1ccc(-c2ccc(CCC(=O)O)o2)cc1,105%
3,COC(=O)CCC(=O)OC1(C)C(=O)C2=CN(C3CCCC3)C(c3ccc(OC)cc3)=CC2=C(Br)C1=O (stereo not given),101%
4,O=C(O)/C=C/C(=O)c1ccc(O)cc1,101%
5,Cc1ccc(C(=O)/C=C/C(=O)O)cc1,105%
6,O=C(O)c1[nH]c2ccccc2c1C(c1cc(Br)ccc1O)c1c(C(=O)O)[nH]c2ccccc12,97%
7,Cc1ccc(NCc2cccnc2)c(Br)c1,86.1%
8,O=C(CC(Nc1cccc(Cl)c1Cl)C(=O)O)c1ccccc1 (stereo not given),112%
9,COc1ccc(C(C2C(=O)CC(C)(C)CC2=O)C2C(=O)CC(C)(C)CC2=O)cc1,97.5%
10,CCOC(=O)c1c(C)oc2c1c(CN1CCN(C(=O)OCC)CC1)c(O)c1ccccc12,85.7%
11,O=C(O)CN1C(=O)C=CC1=O,93.5%
12,CCOC(=O)c1c(NC(=O)C2C3C=CC(C3)C2C(=O)O)sc2c1CCC(CC)C2 (stereo not given),98.6%
13,Cc1ccc(/C=C2\SC(=S)N(C(Cc3ccccc3)C(=O)O)C2=O)cc1 (stereo not given),90%
14,CCOC(=O)C1=C(C)NC2=C(C(=O)C(C(=O)OCC)C(c3ccco3)C2)C1c1ccccn1 (stereo not given),101%
15,Cc1ccc(C(=O)N/N=C/c2ccc(-c3ccc(Br)cc3[N+](=O)[O-])o2)o1,92.3%
16,C=CCOc1ccc(/C=C2\SC(=S)N(C(C(=O)O)c3ccccc3)C2=O)cc1 (stereo not given),98.8%
17,C=CCn1c(=S)[nH]c2scc(-c3ccco3)c2c1=O,105%
18,Cc1ccc(Cn2c(=S)[nH]c3ccc(N4CCOCC4)cc3c2=O)o1,90%
19,Cc1ccc(NC(=S)NNc2ccc([N+](=O)[O-])cc2S(=O)(=O)Nc2ccccc2C(=O)O)cc1C,91%
20,O=C(O)COc1ccccc1C=NNc1ccc([N+](=O)[O-])cc1S(=O)(=O)Nc1ccc(Cl)cc1,95.3%
21,CC(C)COCC(O)CCC(=O)NNC(=S)Nc1ccccc1 (stereo not given),96%
22,Cc1ccc2ccc(C#N)cc2c1O,97.7%
23,COc1ccccc1-c1cc(C(=O)Nc2sc3c(c2C#N)CCC(C)C3)c2ccccc2n1 (stereo not given),89.8%
24,COc1cc(C(c2c(C(=O)O)[nH]c3ccccc23)c2c(C(=O)O)[nH]c3ccccc23)ccc1OCc1ccccc1,102%
25,COc1cc(/C=C2\C(=N)N3N=C(N4CCOCC4)SC3=NC2=O)ccc1OC(=O)c1ccccc1,93.8%

row,SMILES,viability
1,Cc1cccc(N2C(=O)C(Cl)=C(N3CCOCC3)C2=O)c1,96.8%
2,COc1ccc(C2C=C(c3ccc(Br)cc3)Nc3nc(N4C(=O)CCC4=O)nn32)cc1 (stereo not given),92.4%
3,Cc1ccc(C)c(S(=O)(=O)Nc2ccc(O)c3ccccc23)c1,98.5%
4,Cc1ccc(S(=O)(=O)Nc2ccc3ccccc3c2[N+](=O)[O-])cc1,98.3%
5,O=C(O)c1ccc(N/N=C/c2cn(Cc3ccccc3F)c3ccccc23)cc1,82.6%
6,CC(/C=C1\SC(=S)N(NS(=O)(=O)c2ccc(C)cc2)C1=O)=C\c1ccccc1,93.5%
7,Cc1nc2ccc(NC(=O)c3cc([N+](=O)[O-])cc([N+](=O)[O-])c3Cl)cc2s1,109%
8,Cc1cc([N+](=O)[O-])c(C)cc1-c1ccc(/C=N/NC(=O)c2cccnc2)o1,93.1%
9,CN(C)c1c([N+](=O)[O-])cc(N2C(=O)C=CC2=O)cc1[N+](=O)[O-],100%
10,CCOc1ccc(/C=C2\SC(=S)N(NS(=O)(=O)c3ccccc3)C2=O)cc1OC,95.8%
11,O=C(CCN1C(=O)S/C(=C/c2ccccc2)C1=O)Nc1ccc(O)c(C(=O)O)c1,100%
12,COc1ccc(OC)c(-n2c(-c3ccc(O)cc3O)n[nH]c2=S)c1,108%
13,Cc1sc(NC(=O)C2CCCCC2C(=O)O)c(C(N)=O)c1-c1ccc(C(C)C)cc1 (stereo not given),97.5%
14,Cc1sc(NC(=O)C2CCCCC2C(=O)O)c(C(N)=O)c1-c1ccc(C(C)(C)C)cc1 (stereo not given),98.8%
15,COC(=O)c1sc(-c2ccc(C(C)(C)C)cc2)cc1NC(=O)c1ccccc1C(=O)O,84%
16,O=C(O)CN1C(=O)/C(=C\c2cc(Br)ccc2OCc2ccccc2Cl)SC1=S,86.5%
17,Oc1cc(CNCc2ccccc2)c(O)cc1CNCc1ccccc1,91.2%
18,O=C(O)CN1C(=O)/C(=C\c2cccc(OCc3ccc(Cl)cc3)c2)SC1=S,89.3%
19,O=[N+]([O-])c1ccc(N/N=C2/CCCCC2c2ccccn2)c([N+](=O)[O-])c1 (stereo not given),91.9%
20,CCCc1nc2nc(C)c(NS(=O)(=O)c3ccc(C4CCCCC4)cc3)c(=O)n2[nH]1,103%
21,COc1ccc(Cl)cc1/C=C1/C(=O)ON=C1C,93.8%
22,COc1ccc(OC)c(N2C(=O)C(Cl)=C(N3CCOCC3)C2=O)c1,110%
23,CN1c2ccccc2C(C)(C)C12C=Nc1c(ccc3ccccc13)O2 (stereo not given),92.2%
24,O=C(COC(=O)c1ccc(NS(=O)(=O)c2cccs2)cc1O)NC1CCCCC1,87.3%
25,O=C1CCCc2cc(S(=O)(=O)N3CCC(C(=O)NCc4ccccc4)CC3)ccc2N1,96.7%
